In all, about 33,000 sequences were measured (“e-score”: median about -0.05, highest 2% from about 0.38 on). Shown is part of a subset that was picked to be rich in the highest values.

Binding signal data for 87 sequences are collected here from PMC10668032, “Altered binding affinity of SIX1-Q177R correlates with enhanced WNT5A and WNT pathway effector expression in Wilms tumor”.

The target of the experiment is T1, SIX1-Q177R homeodomain (human, UniProt Q15475 108-198, Q177R).
T1 sequence: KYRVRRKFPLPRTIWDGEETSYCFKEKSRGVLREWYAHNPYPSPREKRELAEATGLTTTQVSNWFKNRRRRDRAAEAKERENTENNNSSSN
Nature of the experiment: universal protein binding microarray; Universal all-10-mer PBM (8x60K, AMADID 030236), 300 nM GST-tagged protein, Alexa Fluor 488 anti-GST; buffer, salt, pH and temperature not stated (as in Berger); high values mean tight binding. Conditions: protein: ivt; tags: N-terminal GST; dsDNA, one strand shown. Summed up: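 Homeodomains fused to GST were made by in vitro transcription/translation and measured by anti-GST western blot with a recombinant GST standard curve. At 300 nM final concentration, they were applied in duplicate to universal 'all 10-mer' protein binding microarrays (8×60K format).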
Take GTGGACAC: the binding signal worked out at 0.419 ± 0.0259 E-score. Take CATAGCAC: the binding signal worked out at 0.195 ± 0.00827 E-score. In the case of AATGACAC, the binding signal worked out at 0.464 ± 0.0115 E-score. In the case of GCCCCGCC, the binding signal amounted to 0.175 ± 0.055 E-score. The figure for ACACGTAA is 0.323 ± 0.00431 E-score; for CGGGTGTA it is 0.47551 ± 0.00024 E-score.

In the case of CACTGAGA, the binding signal was 0.202 ± 0.0113 E-score. For the sequence AACCCCCA, the binding signal was 0.209 ± 0.0281 E-score. For CGGGTAAA the value was 0.194 ± 0.0165 E-score. As for CCCCCCGA, the binding signal was found to be 0.314 ± 0.0156 E-score.

For AACACGGC, the binding signal is 0.35 ± 0.00429 E-score. Turning to ACCCCCGC, the binding signal came to 0.318 ± 0.046 E-score. Take ACTCTCCC: the binding signal turned out to be 0.163 ± 0.0151 E-score.

For AATACCCC, the binding signal is 0.185 ± 0.00616 E-score. For the sequence GAGTGTTA, the binding signal amounted to 0.407 ± 0.0179 E-score.

For CCGGTGTC, the binding signal was found to be 0.4894 ± 0.00404 E-score.

Consider GGTGTCAA, for which the binding signal was 0.49013 ± 0.000481 E-score. For the sequence CCGGTGCG, the binding signal was determined as 0.179 ± 0.0475 E-score.

Turning to GATCCCTA, the binding signal stood at 0.24 ± 0.0333 E-score. In the case of GGTGCTTA, the binding signal came to 0.234 ± 0.00599 E-score. For the sequence GCGAGTAC, the binding signal was 0.175 ± 0.00781 E-score. For TCCTTACA, the binding signal came out at 0.222 ± 0.0176 E-score.

Take GGGGTTGA: the binding signal was 0.2 ± 0.025 E-score. For the sequence ACACCAAG, the binding signal was 0.455 ± 0.0109 E-score.

Take CCGGGGTC: the binding signal is 0.323 ± 0.0298 E-score. Regarding ACACTCCA, the binding signal came out at 0.373 ± 0.0149 E-score. For the sequence CGCACCCA, the binding signal turned out to be 0.193 ± 0.0349 E-score. Regarding CAACACTA, the binding signal came to 0.34 ± 0.0042 E-score. With ACCCGTCT, the binding signal came out at 0.178 ± 0.0209 E-score. For TGGAAACA the value was 0.223 ± 0.0152 E-score.

On to ATACACAC, for which the binding signal was 0.315 ± 0.0133 E-score. Take CCCGCGTC: the binding signal worked out at 0.193 ± 0.0507 E-score. With CCTGTGTA, the binding signal is 0.192 ± 0.0408 E-score.

Take CCCAGGCG: the binding signal stood at 0.167 ± 0.0378 E-score. CACGGATC: the binding signal was 0.279 ± 0.0122 E-score. Take CCCATGGA: the binding signal worked out at 0.189 ± 0.033 E-score. With CACGACCG, the binding signal came to 0.225 ± 0.0274 E-score. Regarding ACCAGACA, the binding signal was found to be 0.234 ± 0.0203 E-score.

In the case of CCAGCACC, the binding signal was determined as 0.153 ± 0.0163 E-score. As for AAATACAC, the binding signal stood at 0.403 ± 0.0413 E-score. Consider AGTGTTGC, for which the binding signal was determined as 0.321 ± 0.00542 E-score. Take CGAACGGA: the binding signal worked out at 0.21 ± 0.0321 E-score.

As to CGACACCA, the binding signal was 0.488 ± 0.00517 E-score. The figure for CCGTACAC is 0.418 ± 0.00993 E-score; for CAACACAA it is 0.182 ± 0.0648 E-score; for CGTATCCA it is 0.159 ± 0.0161 E-score. Consider CCGCGCGG, for which the binding signal came out at 0.172 ± 0.0537 E-score. ACACATAC: the binding signal turned out to be 0.18 ± 0.0765 E-score. As to GTACTCGA, the binding signal came out at 0.19 ± 0.0242 E-score.

With CGTGTTCA, the binding signal turned out to be 0.4087 ± 0.0026 E-score. In the case of CCGGATCA, the binding signal came to 0.176 ± 0.0156 E-score. With ATAGAGTC, the binding signal was 0.202 ± 0.0331 E-score.

Regarding AAGGGTAT, the binding signal came to 0.262 ± 0.0281 E-score. Take TACTCCCA: the binding signal amounted to 0.16 ± 0.038 E-score. With AACACACT, the binding signal was 0.276 ± 0.0133 E-score. Turning to GCGCACAC, the binding signal turned out to be 0.289 ± 0.0303 E-score. Take CGTACTCC: the binding signal turned out to be 0.221 ± 0.003 E-score.

Consider AAAGGGGT, for which the binding signal is 0.162 ± 0.0302 E-score. For AGACACTC the value was 0.3634 ± 0.00141 E-score.

With GTGTTACA, the binding signal was determined as 0.4422 ± 0.00139 E-score. Consider CGAGGCAA, for which the binding signal amounted to 0.186 ± 0.00832 E-score. In the case of ACACGGCG, the binding signal was 0.359 ± 0.00453 E-score. Consider GTAGTGTA, for which the binding signal was 0.427 ± 0.00906 E-score. The figure for ACGGGGTA is 0.233 ± 0.00738 E-score; for AGTTAGGA it is 0.153 ± 0.019 E-score; for CTGCACAC it is 0.247 ± 0.0168 E-score.

With CACGAACA, the binding signal amounted to 0.25 ± 0.0125 E-score. For the sequence GATACTGC, the binding signal was determined as 0.158 ± 0.0138 E-score. As for AATGGTGT, the binding signal worked out at 0.4746 ± 0.00144 E-score. For the sequence GCACCCCA, the binding signal was found to be 0.257 ± 0.053 E-score. As to CACTTGCA, the binding signal is 0.173 ± 0.0121 E-score. In the case of ACATGACA, the binding signal came to 0.179 ± 0.0207 E-score. In the case of CACACTAA, the binding signal is 0.204 ± 0.0117 E-score. With CCCCTCTA, the binding signal was 0.2508 ± 0.000354 E-score. As to AACACGCG, the binding signal is 0.36 ± 0.0195 E-score. For ACACCTGT the value was 0.46033 ± 0.000212 E-score. As to CCAGGATC, the binding signal came to 0.193 ± 0.0154 E-score. In the case of GGAGACAC, the binding signal came to 0.397 ± 0.0125 E-score. On to ACTATGCG, for which the binding signal came to 0.17 ± 0.0186 E-score. The figure for ACACCAGT is 0.48 ± 0.008 E-score; for GACACCCC it is 0.487 ± 0.00971 E-score; for TAGCACCA it is 0.2242 ± 0.00214 E-score. Regarding GTGTGAAC, the binding signal worked out at 0.362 ± 0.00749 E-score.

As for GATACCCA, the binding signal turned out to be 0.3616 ± 0.000587 E-score.

For the sequence GATTGAAC, the binding signal was found to be 0.162 ± 0.0507 E-score. Regarding ACACCTGA, the binding signal worked out at 0.4477 ± 0.00107 E-score. On to ACACGTCT, for which the binding signal turned out to be 0.344 ± 0.0192 E-score.
